# Data as given in the supplement of paper PMC6555819.
# System: PPARg:RXRa (NR concentration 180 nM, RXRa partner concentration 90 nM)
# Experiment: PBM binding z-score (relative to random genomic background probes); higher = stronger binding; sequences stand for … in GC…GCGATTGACAGCGTAGAATGAAGG
# Method in brief: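 Scanned fluorescence from custom Agilent 4×180K protein-binding microarrays was regression-normalized. Binding z-scores use random background probes as reference. Ligand-free nuclear receptor dimers were incubated on the arrays for 1 h and detected with antibodies against each partner (one per run).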
row,Sequence,PBM binding z-score
1,AATACTGGGTCATCGTAGGCCAGAGTACGCACAG,6.86
2,CAGCCTAGGTCAGGGCCGGTATAGGAGGAACGTT,0.482
3,TAGCCTAGTTCATTGGGCCAGTATAGTACGCATC,0.461
4,ATCGAAAGGTCGAAGTGAGTATAGAGAAAGGGAA,2.38
5,GCTAGTTGGTCAGTAACAGGTCACACACCGGTCG,0.82
6,GCTAGTTGTTCAGTAAAAGGTCACACACCGGTCG,1.84
7,CCGACTGAGGCATAAGGTTACCATAAGCCAGCCC,0.973
8,GATACAGGGTCAGCTAAAGGCCAGAGTATGGAAA,4.07
9,CCGACTGGAGCAAAGGTTACCATACTCAGTACGA,8.49
10,CGTCCAAGGTCAGAGAGGTCAGTGGATGCCGAGT,3.46
11,ACTAGTTGGTCAGCTGAGGTCACCCACAATTCGG,1.42
12,ATCTCTTGGTAAAGTTCAGTGAAAGATCGATAGA,1.54
13,CAAACTAGGTCAAGAGGTCGAAGTCCGCTTCCCG,8.83
14,TAGTCTAGGTCATGCGGGCCAGTATAGTGTCGGC,4.97
15,CCCACTGGGCCAAAGGTCATTGATTCCAATGCTC,11.7
16,ACTAGCAGGCCAAGTTTGGGTCACTCTAACAAAG,-0.172
17,CATACAGGGTCAGCTAGTCCAGAGTAGGGACGGC,3.22
18,GCTGCTAGGTCAAATGATGGTCAGCTAAAGCTCG,2.82
19,TGAAAGAGGTTAAAGATCAGGGAACGTGGCGTCG,4.87
20,AGAACGAGGGCAATGAATTGATAGCACGGGTGGC,1.27
21,ATATGTGGGTTACATCCGGGTCATTCAGGCTATG,5.38
22,ATACCAGGGTGATCGTGAGGTCGTTGATACTAAC,0.781
